# Experimental data taken from PubChem BioAssay (NCI).
# The panel holds about 83,000 compounds, 20% with a hit somewhere; the sample as a whole holds those more often.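 Method: cells in 96-well plates; compound added at one concentration; 48 h incubation; percent growth measured; values under 10 scored active.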 Calls of active or inactive are those of the source.
# Tested on: HOP-92 NSCLC
# Assay: NCI-60 one-dose screen, 48 h (100 = growth as untreated, 0 = no growth, -100 = all killed)
# Conditions: 10 µM unless noted
# Experimental: Growth inhibition of the HOP-92 human Non-Small Cell Lung tumor cell line is measured as a screen for anti-cancer activity. Cells are grown in 96 well plates and exposed to the test compound for 48 hours. Compounds are tested at a single concentration, which is 10^-5 M for most compounds. The reported endpoint is percent growth (GI% or GIPRCNT), where numbers from 0 - 100% represent growth inhibition, and numbers from -100% - 0 represent cell death. For example, a value of 40 represents 60% growth inhibition. A value of 0 means no net growth occurred over the course of the experiment. A value of -40 indicates 40% of cells at the beginning of the experiment died by the end of the experiment. A value of -100 means all cells are dead at the end of the experiment.
# NCI-60 Human Tumor Cell Lines Screen was performed using the standard one-dose NCI protocol, which is described in more detail at https://dtp.cancer.gov/discovery_development/nci-60/default.htm.
# Compounds with GIPRCNT values below 10 were considered active. Activity score was based on GIPRCNT using the following formula: […]
# Score is 0 for GIPRCNT values of 100 or above, 50 for GIPRCNT values of 0, and 100 for GIPRCNT values of -100.
row,Compound,growth
1,O=C1/C(=C/c2ccc(OCc3ccccc3)cc2)Oc2cc(OCCN3CCCCC3)ccc21,70.9% (inactive)
2,CC1(C)CC[C@]23CC[C@]4(C)[C@H](CC[C@@H]5[C@@]6(C)C/C(=C/c7cccnc7)C(=O)C(C)(C)[C@@H]6CC[C@]54C)[C@H]2[C@H]1OC3=O,24.8% [100 µM] (inactive)
3,Nc1cc(Cl)cc2cccnc12,102% (inactive)
4,CC1Cc2c(Cl)ncnc2N(C)c2ccc(Cl)cc21 (stereo not given),8.05% (active)
5,O=C(Nc1ccc(Cl)c(C(F)(F)F)c1)Nc1ccc(-c2cccnc2)cc1N1CCC(CO)CC1,34.5% (inactive)
6,Oc1cc(Nc2ccnc3cc(Cl)ccc23)c2ncccc2c1,39.3% (inactive)
7,CC(C)OC(=O)Nc1cc(F)ccc1F,99.6% (inactive)
8,Nn1c(Nc2ccc(S(=O)(=O)Nc3ncccn3)cc2)nnc(/C=C/c2c(O)ccc3ccccc23)c1=O,83.3% (inactive)
9,O=S(=O)(NCCNc1nccc(-c2c(-c3cccc(F)c3)nc3occn23)n1)c1ccc(C(F)(F)F)cc1,77.5% (inactive)
10,CC1(C)CC[C@]2(C(=O)O)CC[C@]3(C)C(=CC[C@@H]4[C@@]5(C)C/C(=C/c6ccco6)C(=O)C(C)(C)[C@@H]5CC[C@]43C)[C@@H]2C1,-82.1% [100 µM] (active)
11,Cn1cc(-c2noc(-c3cn(C)c4ncc(F)cc34)n2)c2cc(Cl)ccc21,64.3% (inactive)
12,Nc1nc(SCc2cccc([N+](=O)[O-])c2)c2[nH]cnc2n1,100% (inactive)
13,Nc1cc(NN=C(c2ccc(O)cc2)c2ccc(O)cc2)c([N+](=O)[O-])cc1[N+](=O)[O-],60.5% (inactive)
14,CCOc1ccccc1/C=N\Nc1ccc(S(=O)(=O)c2ccc(N/N=C/c3ccccc3OCC)cc2)cc1,88.9% (inactive)
15,CC(C)(C)c1cc(C(=O)Nc2ccccc2C(=O)NCCN)cc(C(C)(C)C)c1,19.6% (inactive)
16,C=C(C)[C@@H]1CC[C@]2(C(=O)NCCNCCNCCN)CC[C@]3(C)[C@H](CC[C@@H]4[C@@]5(C)CC[C@H](O)C(C)(C)[C@@H]5CC[C@]43C)[C@@H]12,-65.4% [100 µM] (active)
17,Cc1ccccc1OC(=O)c1cccc(Cl)c1,101% (inactive)
18,Cc1ccc(-c2cc(O)c(-c3ccc(C)cc3C)cc2O)c(C)c1,67.7% (inactive)
19,COc1ncnc2c(-c3ccccc3)cn(COCc3ccccc3)c12,-0.37% (active)
20,C=C(C)[C@@H]1CC[C@]2(C)[C@H](CC[C@@H]3[C@@H]([C@@](C)(O)CCC=C(C)C)CC[C@]32C)[C@@]1(C)CCC(=O)O,-49.4% [100 µM] (active)

row,Compound,growth
1,CN(C)c1ccc(N=Nc2ccc3ccccc3c2)cc1,82.1% (inactive)
2,COc1c(C(C)=O)c(OCCCCOc2c(C(C)=O)c(OC)c3ccoc3c2OC)c(OC)c2occc12,57.3% (inactive)
3,c1ccc(-c2nnc(-c3c[nH]c4ncccc34)s2)cc1,104% (inactive)
4,CC1(C)C(=O)/C(=C\c2cccnc2)C[C@]2(C)[C@H]3CC[C@@H]4[C@H]5[C@H](C(=O)/C=C/c6cccnc6)CC[C@]5(C(=O)O)CC[C@@]4(C)[C@]3(C)CC[C@@H]12,-63.5% [100 µM] (active)
5,O=C(Nc1ccc(Oc2ccc(F)cc2)c(Cl)c1)c1cccnn1,66.5% (inactive)
6,O=C(NCCCCCCCNC(=O)OCc1ccc2c(Cl)cc(Cl)c(O)c2n1)OCc1ccc2c(Cl)cc(Cl)c(O)c2n1,-75% (active)
7,O=C(O)c1cn(C2CC2)c2cc(N3CCN(Cc4c(O)ccc5ccccc45)CC3)c(F)cc2c1=O,-8.22% (active)
8,CN(C)CCOc1ccc(/C(=C(/CCCl)c2ccccc2)c2ccccc2)cc1,-4.94% (active)
9,CC(=O)n1cc(C=O)c2ccccc21,94.8% (inactive)
10,CC1(C)S[C@@H]2[C@H](NC(=O)[C@H](C(=O)O)c3cccs3)C(=O)N2[C@H]1C(=O)O,122% (inactive)
11,CCCCCn1sc(=O)n(Cc2ccc(CNC(=O)OCc3ccc4cccc(O)c4n3)cc2)c1=O,-52.5% (active)
12,COc1ccc(C2CC(c3cc(OC)c(OC)c(OC)c3)=NN2C(C)=O)cc1OCC(=O)Nc1nc2ccc(C(F)(F)F)cc2s1 (stereo not given),-3.98% (active)
13,CCOC(=O)c1nc2c3ccccc3ccn2c1C(=O)OC,103% (inactive)
14,CSc1cccc([N+](=O)[O-])c1,106% (inactive)
15,O=C(NNc1ccc(-c2ccccc2)nn1)c1ccc(F)cc1,91.5% (inactive)
16,CC(=O)Nc1ccc(C=Nc2ccc3ccccc3c2)cc1,81.6% (inactive)
17,O=C(CCCSc1nc(-c2ccccc2)cc(-c2ccccc2)n1)NO,-3.2% (active)
18,CCc1ccc(NC(=O)N[C@@H](Cc2cc(F)cc(F)c2)C(=O)N[C@@H]2C(=O)N3C[C@H](O)C[C@H]3C(=O)N3CCOC[C@H]3C(=O)N[C@@H](C)C(=O)N3C[C@H](C)C[C@H]3C(=O)O[C@H]2C)cc1,10.3% (inactive)
19,O=C(Nc1cc(-c2cccnc2)nc(NCCCN2CCOCC2)n1)c1cc(Br)cc(C(F)(F)F)c1,34.6% (inactive)
20,O=C(Nc1cc(F)cc2cccnc12)c1cnc(N2CCNCC2)cn1,49.1% (inactive)
